The nature of experiment [1]: Nuclear factor erythroid 2-related factor 2/antioxidant responsive element (Nrf2/ARE) small molecule agonists: qHTS cell viability counter screen in human keratinocytes (AID 1919968; active means well fitted curve in the direction sought with a large enough effect in the repeat runs; an effect the other way counts as inactive or inconclusive; further: nearly all actives have a fitted effect of over 55% in size). In short, it runs like this: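 In human HaCaT keratinocytes stably expressing an ARE-driven luciferase, compound exposure lasted 23 h at 37 C under 5% CO2. Viable cells are quantified with a protease-based fluorogenic reagent (CellTiter-Fluor) read 1 h after addition.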
On the technique in general: In qHTS, concentration-response curves come from the screen itself.

Experiment [2] is described as follows: Nuclear factor erythroid 2-related factor 2/antioxidant responsive element (Nrf2/ARE) small molecule agonists: luciferase reporter gene qHTS assay in human keratinocytes (AID 1919969). Further: nearly all actives have a fitted effect of over 35% in size. A general note: Reporter assays use an easily measured gene product as a stand-in for the process of interest.
The target in experiment [3] is Gonadotropin-releasing hormone receptor (Homo sapiens) (UniProt P30968). The experiment can be described thus: Human gonadotropin-releasing hormone receptor (GnRHR) small molecule agonists, calcium flux assay in GnRHR-HEK293 cells (AID 1920063). Further: nearly all actives have a fitted effect of over 35% in size. In short, it runs like this:
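Intracellular calcium rise is the read-out: engineered human GnRHR HEK293 cells, dye-loaded, are exposed to DMSO-dissolved compounds and fluorescence at Ex/Em 480/540 is tracked for 3 min.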
For orientation: Calcium assays in cells follow changes in intracellular calcium, usually with a dye or a luminescent sensor.

Experiment [4] has as its target KiSS-1 receptor (Homo sapiens) (UniProt Q969F8). The experiment is described as follows: Human kisspeptin (KISS1R) small molecule agonists, calcium flux assay in KISS1R-HEK293 cells (AID 1920064; active means well fitted curve in the direction sought with a large enough effect in the repeat runs; an effect the other way counts as inactive or inconclusive). In short, it runs like this: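 Concentration-response testing used 15 concentrations in triplicate on human KISS1R-expressing HEK293 cells. Calcium-dependent fluorescence (Ex/Em 480/540) was followed kinetically for 3 min after compound transfer.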

Experiment [5] in a line: G protein-coupled receptor (GPCR) small molecule agonists, calcium flux assay: HEK293 wild type cell line counter screen (AID 1920065). In short, it runs like this:
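Fluorescence intensity signals activation. After overnight (18 h) culture and a 1 h calcium dye load at 37 C, compounds are added by pin tool and the plate read at 480/540 nm for 3 min in 1 s steps.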

A short description of experiment [6]: p53 small molecule agonists, cell-based qHTS assay with human liver microsomes (AID 1963577).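 Further: p53 response element beta-lactamase reporter cells with liver microsomes plus NADPH.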 In short, it runs like this: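 p53RE-bla cells; 5 h settle, 37 C/5% CO2; cpd + HLM 0.5 mg/mL + NADPH 0.5 mg/mL (final); 16 h 37 C; LiveBLAzer 2 h RT dark; fluorescence readout.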
Experiment [7] is described as follows: p53 small molecule agonists, cell-based qHTS assay with rat liver microsomes (AID 1963578). In short, it runs like this:
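Rat liver microsome activation: microsomes 0.5 mg/mL, NADPH 0.5 mg/mL final; p53RE-bla cells, 16 h 37 C; LiveBLAzer readout, 2 h RT dark.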

The nature of experiment [8]: p53 small molecule agonists, cell-based qHTS assay with human liver microsomes: qHTS cell viability counter screen (AID 1963579). Further: nearly all actives have a fitted effect of over 45% in size. Further: potency means the concentration at half of the fitted maximal effect. In short, it runs like this:
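Luminescent CellTiter-Glo read-out, 30 min at room temperature, gauged cytotoxicity in p53RE-bla cells exposed 16 h at 37 C to DMSO-dissolved compounds with metabolic activation by human liver microsomes and NADPH, each 0.5 mg/mL final.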

A short description of experiment [9]: p53 small molecule agonists, cell-based qHTS assay with rat liver microsomes: qHTS cell viability counter screen (AID 1963580). Further: nearly all actives have a fitted effect of over 45% in size. In short, it runs like this: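 After the beta-lactamase ratio was read, CellTiter-Glo was added to the same wells and luminescence measured at 30 min; cells had been treated 16 h at 37 C with compounds, rat liver microsomes and NADPH (0.5 mg/mL final each).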

Experiment [10] can be described thus: p53 small molecule agonists, cell-based qHTS assay: qHTS cell viability counter screen (AID 1963581). Further: nearly all actives have a fitted effect of over 45% in size. In short, it runs like this: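 Luminescence from CellTiter-Glo, reflecting ATP content, serves as the cytotoxicity measure; it is taken after the 2 h reporter substrate step in HCT-116 p53RE-bla cells dosed for 16 h at 37 C.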
Experiment [11] can be described thus: p53 small molecule agonists, cell-based qHTS assay (AID 1963582; active means well fitted activation curve with a large enough effect in the signal ratio in the repeat runs, not every such curve was filed as active; the % refers to the signal ratio). In short, it runs like this:
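After plating, p53RE-bla cells sat 5 h in the incubator; compounds or DMSO vehicle were pinned in; a 16 h incubation at 37 C followed; FRET substrate was added and, 2 h later at RT, fluorescence was measured.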

Experiment [12] addresses Muscarinic acetylcholine receptor M1 (Homo sapiens) (UniProt P11229). The experiment can be described thus: Cholinergic receptor muscarinic 1 (CHRM1) small molecule agonists, cell-based qHTS assay (AID 1963589). Further: nearly all actives have a fitted effect of over 35% in size. In short, it runs like this: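 Fluorescent calcium dye reports M1 activation in stably transfected CHO cells. Compounds, 15 concentrations, added after 1 h dye loading at 37 C; kinetic reading at 1 sec intervals.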

The nature of experiment [13]: cAMP Responsive Elements (CRE) small molecule agonists, cell-based qHTS assay (AID 1963590). In short, it runs like this:
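Compound exposure lasted 3 h at 37 C/5% CO2 in CRE-bla HEK 293T cells grown in assay medium with 10% dialyzed FBS and 25 mM HEPES. Reporter signal came from LiveBLAzer B/G FRET substrate, 2 h, room temperature.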

Experiment [14] in a line: cAMP Responsive Elements (CRE) small molecule antagonists, cell-based qHTS assay (AID 1963591; active means well fitted inhibition curve with a large enough effect in the signal ratio in the repeat runs, not every such curve was filed as active; the % refers to the signal ratio). In short, it runs like this:
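Stimulation used NKH477 at a final 0.25 uM for 3 h in compound-treated CRE-bla HEK293T cells, seeded 18 h beforehand. Reporter activity was measured with LiveBLAzer B/G FRET substrate after 2 h at room temperature.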

The target of experiment [15] is Beta-2 adrenergic receptor (Homo sapiens) (UniProt P07550). The experiment is described as follows: Adrenergic beta2 receptor (ADRB2) small molecule antagonists, cell-based qHTS assay (AID 1963592). Further: nearly all actives have a fitted effect of over 50% in size. Further: potency means the concentration at half of the fitted maximal effect. In short, it runs like this: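 Assay format: CHO-ADRB2 cells, 18-20hr seeding at 37C/5% CO2, then compound plus 1nM isoproterenol agonist mix for 0.5hr RT. Homogeneous time-resolved fluorescence cAMP detection after 1hr, expressed as 665/615 nm ratio.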
Sequence of Beta-2 adrenergic receptor (Homo sapiens) (P07550 whole entry, looked up): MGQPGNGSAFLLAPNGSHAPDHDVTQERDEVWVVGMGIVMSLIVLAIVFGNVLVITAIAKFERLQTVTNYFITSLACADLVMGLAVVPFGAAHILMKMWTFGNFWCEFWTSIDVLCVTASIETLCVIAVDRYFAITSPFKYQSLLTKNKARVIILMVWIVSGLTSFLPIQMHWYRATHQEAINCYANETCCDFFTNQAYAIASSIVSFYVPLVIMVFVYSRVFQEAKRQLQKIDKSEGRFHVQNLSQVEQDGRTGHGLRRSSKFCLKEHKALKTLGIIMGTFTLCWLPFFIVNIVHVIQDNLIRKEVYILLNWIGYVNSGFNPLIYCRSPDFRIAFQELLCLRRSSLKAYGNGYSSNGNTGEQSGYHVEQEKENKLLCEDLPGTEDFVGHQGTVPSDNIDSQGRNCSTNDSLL

Experiment [16] has as its target D(2) dopamine receptor (Homo sapiens) (UniProt P14416). The experiment can be described thus: Dopamine D2 receptor (DRD2) small molecule agonists, cell-based qHTS assay (AID 1963594). Further: nearly all actives have a fitted effect of over 35% in size. In short, it runs like this:
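HEK293 cells stably expressing human DRD2, pre-treated with PDE inhibitor Ro20-1724 (0.1 mM final) and compound 10 min at room temperature, then stimulated with NKH477 (200nM […]) for 30 min. cAMP read by HTRF (665/620 nm).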

Experiment [17] has the same target. The experiment can be described thus: Dopamine D2 receptor (DRD2) small molecule antagonists, cell-based qHTS assay (AID 1963595; active means well fitted inhibition curve with a large enough effect in the signal ratio in the repeat runs, with a control signal flat; the % refers to the signal ratio). In short, it runs like this: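 Antagonist mode in DRD2-HEK293 cells: after compound addition with 0.1 mM Ro20-1724, cells received quinpirole (12 nM) and NKH477 (200 nM) for 30 min at room temperature; HTRF cAMP read after 1 h detection.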

For experiment [18], the target named is 5-hydroxytryptamine receptor 2A (Homo sapiens) (UniProt P28223). The experiment is described as follows: 5-hydroxytryptamine receptor 2A (HTR2A) small molecule antagonists, cell-based qHTS assay (AID 1963586). Further: nearly all actives have a fitted effect of over 45% in size. In short, it runs like this: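 CHO cells stably expressing human HTR2A were plated for 18 h at 37 C, then loaded with calcium dye for 1 h. Compounds were preincubated 5 min at room temperature before DOI (4 nM solution) was added. Kinetic fluorescence was read for 3 min.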
Sequence of 5-hydroxytryptamine receptor 2A (Homo sapiens) (P28223 whole entry, looked up): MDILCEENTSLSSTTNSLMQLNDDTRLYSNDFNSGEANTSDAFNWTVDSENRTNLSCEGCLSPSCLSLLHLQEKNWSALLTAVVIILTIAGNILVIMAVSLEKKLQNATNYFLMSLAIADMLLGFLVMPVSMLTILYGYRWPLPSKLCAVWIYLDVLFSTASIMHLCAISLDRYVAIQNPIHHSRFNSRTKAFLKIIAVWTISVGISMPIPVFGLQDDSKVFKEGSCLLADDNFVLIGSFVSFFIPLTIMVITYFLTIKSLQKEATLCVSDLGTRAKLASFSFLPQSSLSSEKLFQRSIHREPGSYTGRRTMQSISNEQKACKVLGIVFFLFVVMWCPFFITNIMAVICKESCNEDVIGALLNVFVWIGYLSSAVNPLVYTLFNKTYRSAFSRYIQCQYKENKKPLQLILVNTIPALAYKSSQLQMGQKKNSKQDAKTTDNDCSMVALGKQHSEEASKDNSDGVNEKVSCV

Experiment [19] has the same target. The experiment can be described thus: 5-hydroxytryptamine receptor 2A (HTR2A) small molecule agonists, cell-based qHTS assay (AID 1963587). Further: nearly all actives have a fitted effect of over 30% in size. In short, it runs like this: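 CHO cells stably expressing human HTR2A, plated 18 h, loaded with calcium dye 1 h at 37 C. Agonist mode: compounds added and intracellular calcium fluorescence recorded kinetically for 2 min at 1 sec intervals.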

Experiment [20] has as its target Muscarinic acetylcholine receptor M1 (Homo sapiens) (UniProt P11229). The experiment can be described thus: Cholinergic receptor muscarinic 1 (CHRM1) small molecule antagonists, cell-based qHTS assay (AID 1963588). Further: nearly all actives have a fitted effect of over 40% in size. In short, it runs like this: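 Compounds were tested at 15 concentrations in three independent runs. Dye-loaded CHRM1-CHO cells were exposed 5 min at room temperature before stimulation by acetylcholine added at 50nM. Intracellular calcium was read kinetically on FDSS for 3 min.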

For 8 compounds, Potency results are on record in PubChem BioAssay (Tox21).

Results filed as inconclusive are left out. Activity calls are given as the source filed them. Unless noted, the call rests on the fitted dose curve.

Sequence of Muscarinic acetylcholine receptor M1 (Homo sapiens) (P11229 whole entry, looked up): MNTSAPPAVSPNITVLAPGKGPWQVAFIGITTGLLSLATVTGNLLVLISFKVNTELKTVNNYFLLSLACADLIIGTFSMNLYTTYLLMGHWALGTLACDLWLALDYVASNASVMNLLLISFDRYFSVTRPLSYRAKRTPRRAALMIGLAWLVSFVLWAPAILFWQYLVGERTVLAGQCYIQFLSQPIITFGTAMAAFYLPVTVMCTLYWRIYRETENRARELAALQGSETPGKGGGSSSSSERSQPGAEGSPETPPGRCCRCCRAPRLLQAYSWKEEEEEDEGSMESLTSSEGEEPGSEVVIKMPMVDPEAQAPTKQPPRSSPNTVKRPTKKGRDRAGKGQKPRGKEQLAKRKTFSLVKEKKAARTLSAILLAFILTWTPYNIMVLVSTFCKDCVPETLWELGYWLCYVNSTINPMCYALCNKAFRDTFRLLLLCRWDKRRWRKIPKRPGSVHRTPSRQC
Sequence of KiSS-1 receptor (Homo sapiens) (Q969F8 whole entry, looked up): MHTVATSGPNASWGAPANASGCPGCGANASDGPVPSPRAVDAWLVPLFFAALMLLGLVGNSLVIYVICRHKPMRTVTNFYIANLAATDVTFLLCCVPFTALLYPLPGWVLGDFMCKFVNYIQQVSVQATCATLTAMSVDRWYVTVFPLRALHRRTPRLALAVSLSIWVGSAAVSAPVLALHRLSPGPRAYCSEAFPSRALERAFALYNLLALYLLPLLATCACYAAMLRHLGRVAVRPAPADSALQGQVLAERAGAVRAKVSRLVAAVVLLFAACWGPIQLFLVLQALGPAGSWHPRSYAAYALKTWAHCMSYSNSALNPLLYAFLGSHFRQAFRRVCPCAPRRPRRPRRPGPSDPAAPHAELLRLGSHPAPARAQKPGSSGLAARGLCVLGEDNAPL
Sequence of Gonadotropin-releasing hormone receptor (Homo sapiens) (P30968 whole entry, looked up): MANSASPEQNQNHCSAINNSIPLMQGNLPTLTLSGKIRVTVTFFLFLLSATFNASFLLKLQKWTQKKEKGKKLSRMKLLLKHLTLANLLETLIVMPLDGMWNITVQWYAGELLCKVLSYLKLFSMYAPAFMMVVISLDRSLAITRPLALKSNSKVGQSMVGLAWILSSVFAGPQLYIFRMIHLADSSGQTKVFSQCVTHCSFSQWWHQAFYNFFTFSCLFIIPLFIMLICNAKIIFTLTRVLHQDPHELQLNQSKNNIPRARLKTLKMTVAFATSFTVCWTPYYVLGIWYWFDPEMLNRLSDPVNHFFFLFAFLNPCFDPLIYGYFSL
Sequence of D(2) dopamine receptor (Homo sapiens) (P14416 whole entry, looked up): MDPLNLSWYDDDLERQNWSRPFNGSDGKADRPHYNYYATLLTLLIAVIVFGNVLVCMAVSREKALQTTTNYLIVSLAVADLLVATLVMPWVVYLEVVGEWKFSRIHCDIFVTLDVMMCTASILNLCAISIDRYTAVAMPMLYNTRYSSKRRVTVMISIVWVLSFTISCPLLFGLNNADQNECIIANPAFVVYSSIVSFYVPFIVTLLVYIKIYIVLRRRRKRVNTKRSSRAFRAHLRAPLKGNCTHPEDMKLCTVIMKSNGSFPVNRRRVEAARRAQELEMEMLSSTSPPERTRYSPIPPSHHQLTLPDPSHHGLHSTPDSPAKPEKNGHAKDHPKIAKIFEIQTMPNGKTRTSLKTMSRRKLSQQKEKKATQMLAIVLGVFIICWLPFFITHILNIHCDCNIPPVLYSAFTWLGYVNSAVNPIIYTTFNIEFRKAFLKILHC

With `C[C@H]1CNCCc2ccc(Cl)cc21`, the Potency entry in experiment [1], in experiment [2], in [3], in experiment [4], in experiment [5] and in [6] was “inactive” each time. The Potency entry in experiment [7], in experiment [8], in [9], in [10], in experiment [11] and in [12] was “inactive” in each case. The Potency entry in experiment [13], in [14], in experiment [16] and in experiment [17] was “inactive” in each case. The Potency in experiment [15] was 23.7 µM (active).

`CC[N+]1(C)CCCC(OC(=O)C(O)(c2ccccc2)c2ccccc2)C1` (centres undefined): the Potency result in [1], in experiment [2], in experiment [3], in [4], in experiment [5] and in [6] was “inactive” in each case. Besides, the Potency result in experiment [7], in [8], in experiment [9], in experiment [10], in experiment [18] and in experiment [19] was “inactive” throughout. The Potency result in experiment [12], in experiment [13], in experiment [14], in experiment [15], in [16] and in [17] was “inactive” each time.

As to `CCOC(=O)OC1=C(c2cc(C)ccc2C)C(=O)NC12CCC(OC)CC2` (centres undefined), the Potency result in [1], in [2], in experiment [3], in experiment [4], in [5] and in experiment [6] was “inactive” throughout. Moreover, the Potency result in experiment [7], in [9], in [10], in [18], in experiment [19] and in experiment [20] was “inactive” in each case. Besides, the Potency result in experiment [12], in experiment [14], in [15], in [16] and in experiment [17] was “inactive” each time. Moreover, the Potency in experiment [8] was 40.8 µM (active).

As to `COc1ccc2c(c1OC)CN1CCc3cc4c(cc3C1C2)OCO4` (centres undefined), the Potency entry in [1], in experiment [2], in experiment [3], in experiment [4], in experiment [5] and in experiment [6] was “inactive” throughout. The Potency entry in experiment [7], in experiment [8], in [9], in experiment [10], in experiment [18] and in experiment [19] was “inactive” throughout. The Potency result in experiment [20], in experiment [12], in experiment [14] and in experiment [17] was “inactive” in each case.

`C[As+](C)(C)CC(=O)[O-]`: the Potency entry in experiment [1], in experiment [2], in [3], in experiment [4], in [5] and in experiment [6] was “inactive” throughout. For the same compound, the Potency entry in experiment [7], in experiment [8], in experiment [9], in [10], in experiment [18] and in [19] was “inactive” throughout. In addition, the Potency entry in [20], in experiment [12], in experiment [13], in [14], in [15] and in experiment [16] was “inactive” each time. Also, in [17], the Potency entry is “inactive”.

Consider `O=c1oc2ccccc2c(O)c1C1CCCc2ccccc21` (centres undefined), for which the Potency entry in experiment [1], in experiment [2], in experiment [3], in experiment [4], in [5] and in [6] was “inactive” in each case. The Potency result in experiment [7], in experiment [8], in [9], in [10], in experiment [11] and in experiment [19] was “inactive” each time. In addition, the Potency result in [20], in experiment [12], in experiment [13], in experiment [14] and in experiment [17] was “inactive” throughout.

On to `N#CCCSCCC#N`, for which the Potency result in experiment [1], in [2], in [3], in experiment [4], in [5] and in experiment [6] was “inactive” throughout. Further, the Potency entry in [7], in [8], in [9], in experiment [10], in [18] and in [19] was “inactive” in each case. In addition, the Potency entry in experiment [20], in [12], in experiment [13] and in experiment [16] was “inactive” throughout.

With `Nc1ccccc1-c1ccccc1`, the Potency entry in experiment [1], in [2], in [3], in [4], in experiment [5] and in [6] was “inactive” each time. In addition, the Potency entry in experiment [7], in [8], in experiment [9], in [10], in experiment [18] and in experiment [19] was “inactive” each time. Moreover, the Potency entry in experiment [20], in experiment [12], in [13], in experiment [14], in [15] and in experiment [17] was “inactive” throughout.
